Measurements: PubChem BioAssay (Tox21)
Inconclusive results are not listed. Active and inactive are the calls of the source. The call rests on the fitted dose curve.

test: qHTS assay for small molecule disruptors of the mitochondrial membrane potential - cell viability (AID 720634); conditions: HepG2 viability, ATP luminescence (CellTiter-Glo), 1 h; series mostly up to 83.2 µM;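 further: human HepG2 liver cancer cells; nearly all actives have a fitted effect of over 20% in size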
Source text: U.S. Tox21 Program National Center for Advancing Translational Sciences [NCATS] NIH Chemical Genomics Center [NCGC] U.S. Environmental Protection Agency [EPA] National Institutes of Environmental Health Sciences [NIEHS] National Toxicology Program [NTP] U.S. Food and Drug Administration [FDA] Tox21 Assay Overview: Mitochondrial membrane potential (MMP), one of the parameters for mitochondrial function, is generated by mitochondrial electron transport chain that creates an electrochemical gradient by a series of redox reactions. This gradient drives the synthesis of ATP, a crucial molecule for various cellular processes. Measuring MMP in living cells is commonly used to assess the effect of chemicals on mitochondrial function; decreases in MMP can be detected using lipophilic cationic fluorescent dyes. […] The dye accumulates in the mitochondria of healthy cells as aggregates, with red fluorescence. The mitochondrial potential decreases and the dye could not accumulate in the mitochondria and remains in the cytoplasm in monomers, with green fluorescence. In addition to the mitochondrial potential assay, these cells were also used to test the cytotoxicity by determining the cell viability in the culture based on the quantitation of ATP present. The cytotoxicity was measured in the same assay well of MMP assay.
Tox21 Assay Protocol Summary: 2,000 HepG2 cells in 5 uL/well were dispensed into black, clear-bottom 1536-well plates using a Multidrop Combi (Thermo Scientific) dispenser. The assay plates were incubated for an overnight at 37 C to allow cells to attach to the wells, followed by the transfer of 23 nL compound or DMSO vehicle by a pin tool (Kalypsys). The plates were incubated for 1 hr at 37 C and 5% CO2, followed by the addition of 5 uL of 2X m-MPI dye into each well using Flying Reagent Dispenser (Aurora Discovery) and then CellTiter-Glo reagent was added at 4 uL/well and incubated 30 min at room temperature. Then luminescence intensity was quantified on a ViewLux CCD-based plate reader.

Structure (SMILES)	outcome
CC(=O)OCCCc1ccccc1	inactive
C=C[Si](C)(C)O[Si](C)(C)C=C	inactive
OC[C@@H](O)[C@H](O)[C@@H](O)[C@@H](O)CO	inactive
CC(=O)OC(C)(C)Cc1ccccc1	inactive
O=C1OC(=O)c2cc(Oc3ccc4c(c3)C(=O)OC4=O)ccc21	inactive
CC(=O)/C=C/c1ccco1	inactive
Nc1cc(Cl)cc(S(=O)(=O)O)c1O	inactive
CCOC(=O)CC(CC(=O)OCC)(OC(C)=O)C(=O)OCC	inactive
CCC(O)C(C)(C)C (stereo not given)	inactive
C[Si]1(C)N[Si](C)(C)N[Si](C)(C)N1	inactive
CCC(=O)OCCC(C)CCC=C(C)C (stereo not given)	inactive
NC(=O)NNC(N)=O	inactive
Nc1cc(C(=O)O)ccc1Cl	inactive
C=C(C)[C@@H]1CC[C@@H](C)C[C@@H]1O	inactive
CN(C1CCCCC1)S(=O)(=O)c1ccccc1N	inactive
Cc1cc(O)c2c(c1)C(=O)c1cccc(O)c1C2=O	inactive
CCCCCC1Nc2cc(C(F)(F)F)c(S(N)(=O)=O)cc2S(=O)(=O)N1 (stereo not given)	inactive
C[C@H]1O[C@H](O[C@H]2[C@H](O)[C@@H](O)[C@@H](O[C@H]3[C@H](O)[C@@H](O)[C@H](O)O[C@@H]3CO)O[C@@H]2CO)[C@H](O)[C@@H](O)[C@@H]1N[C@H]1C=C(CO)[C@@H](O)[C@H](O)[C@H]1O	inactive
C/C=C(\C)C(=O)OCC/C=C\CC	inactive
CNC(=O)C(c1ccccc1)c1ccccc1	inactive

Structure (SMILES)	outcome
CC(=O)N(CC(O)CO)c1c(I)c(C(=O)NCC(O)CO)c(I)c(C(=O)NCC(O)CO)c1I (stereo not given)	inactive
O=c1cc(O)c(Cl)c[nH]1	inactive
CCC(=O)c1ccc(O)cc1	inactive
CN=C(NC#N)NCCSCc1csc(N=C(N)N)n1	inactive
CC1(N)CCC(C(C)(C)N)CC1 (stereo not given)	inactive
C1CCN2C[C@@H]3C[C@@H](CN4CCCC[C@@H]34)[C@H]2C1	inactive
CCCCCC(=O)OCC	inactive
O=S(=O)(O)SSS(=O)(=O)O	inactive
O=C(O)c1ccccc1C(=O)Nc1ccc(S(=O)(=O)Nc2nccs2)cc1	inactive
Cc1ccccc1OCC1CO1 (stereo not given)	inactive
C=C(C)C(=O)OC	inactive
CCCCCC1CCCC(=O)O1 (stereo not given)	inactive
BrC/C=C/CBr	inactive
COc1ccc(N=Nc2cc(C)c(N=Nc3ccc(S(=O)(=O)O)cc3)cc2OC)cc1	inactive
CC(=O)c1ccc(OCC(=O)N2CCCCC2)cc1	inactive
CO[Si](CCCS)(OC)OC	inactive
CCC(C)(CCC(C)C)C(=O)[O-].CCC(C)(CCC(C)C)C(=O)[O-].[Zn+2] (stereo not given)	inactive
C=C(C)C(=O)OCCCCCCOC(=O)C(=C)C	inactive
C[C@H](CCC(=O)O)[C@H]1CC[C@H]2[C@@H]3[C@H](O)C[C@@H]4C[C@H](O)CC[C@]4(C)[C@H]3C[C@H](O)[C@]12C	inactive
CCC(C)(C)C1CCC(=O)CC1	inactive
